Source: PubChem BioAssay (Tox21)
Values joined by “and” are separate entries in the source; they are usually repeats but may differ in a detail not shown here. Equal entries are not always repeated. Inconclusive results are not listed. Where a call stands in place of a potency, no number is given. Where a structure was tested more than once in an assay, its records may differ in their call. Active and inactive are the calls of the source. Unless noted, calls come from the whole dose curve; as a rule, active = well fitted curve in the direction sought with a large enough effect in the repeat runs; inconclusive = weak or mixed curves; inactive = no such curve, though single readings can be large; an effect the other way counts as inactive or inconclusive.

Legend:
[1] = qHTS assay to identify small molecule agonists of the peroxisome proliferator-activated receptor delta (PPARd) signaling pathway - cell viability counter screen (AID 743211); note: nearly all actives have a fitted effect of over 55% in size; note: potency is the fitted concentration of half-maximal effect
Outline: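 Multiplexed format: after the 2 h room-temperature LiveBLAzer B/G FRET step, CellTiter-Glo was added to the same wells. Luminescence after 30 min gave cell viability; compound exposure was 17 h at 37C.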

[2] = qHTS assay to identify small molecule antagonists of the peroxisome proliferator-activated receptor delta (PPARd) signaling pathway - cell viability counter screen (AID 743213); note: nearly all actives have a fitted effect of over 50% in size; note: potency is the fitted concentration of half-maximal effect
Outline: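 CellTiter-Glo was added to PPARd-bla HEK293H wells following 17 h compound treatment in the presence of 300 nM L165041. Luminescence was recorded after 30 min at room temperature.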

[3] = qHTS assay to identify small molecule agonists of the farnesoid-X-receptor (FXR) signaling pathway - cell viability counter screen (AID 743218); note: nearly all actives have a fitted effect of over 45% in size; note: potency is the fitted concentration of half-maximal effect
Outline: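 Viability counter screen in the same wells: CellTiter-Glo luminescence, 30 min room-temperature incubation, measured after the beta-lactamase read. Cells were GeneBLAzer FXR-UAS-bla HEK 293T, compound-treated 16 h at 37C.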

[4] = qHTS assay to identify small molecule antagonists of the farnesoid-X-receptor (FXR) signaling pathway - cell viability counter screen (AID 743221; active = well fitted cell-killing curve with a large enough effect in the repeat runs, not every such curve was filed as active; note: nearly all actives have a fitted effect of over 50% in size; note: potency is the fitted concentration of half-maximal effect)
Outline: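 CellTiter-Glo, 30 min RT, luminescence; same wells as the LiveBLAzer FRET read. Cells: FXR-UAS-bla HEK 293T. Treatment: compound with chenodeoxycholic acid 50 uM final, 16 h at 37 C.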

[5] = molecular target: Vitamin D3 receptor (Homo sapiens) (UniProt P11473); experiment: qHTS assay to identify small molecule agonists of the vitamin D receptor (VDR) signaling pathway (AID 743222; calls by dose curve)
Sequence of Vitamin D3 receptor (Homo sapiens) (P11473 whole entry, looked up): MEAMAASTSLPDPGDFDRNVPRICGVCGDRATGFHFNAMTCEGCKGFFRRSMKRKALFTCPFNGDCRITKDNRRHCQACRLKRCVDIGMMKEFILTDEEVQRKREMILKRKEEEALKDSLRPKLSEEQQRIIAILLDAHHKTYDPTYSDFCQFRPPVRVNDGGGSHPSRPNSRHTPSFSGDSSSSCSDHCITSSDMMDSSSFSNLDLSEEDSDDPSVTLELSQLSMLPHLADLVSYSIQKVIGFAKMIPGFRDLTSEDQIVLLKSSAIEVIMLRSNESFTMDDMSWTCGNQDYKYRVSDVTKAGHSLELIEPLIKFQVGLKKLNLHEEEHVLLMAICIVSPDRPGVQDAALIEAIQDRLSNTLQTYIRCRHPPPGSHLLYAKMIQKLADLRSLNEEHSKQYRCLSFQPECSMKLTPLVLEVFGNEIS
Outline: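 Agonist mode, beta-lactamase reporter: fluorescence from LiveBLAzer B/G FRET substrate (2 h, room temperature) read after 16 h compound treatment at 37 C of VDR-bla cells, which were pre-incubated 4 h after seeding.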

[6] = molecular target: Vitamin D3 receptor (Homo sapiens) (UniProt P11473); experiment: qHTS assay to identify small molecule antagonists of the vitamin D receptor (VDR) signaling pathway (AID 743223; active = well fitted inhibition curve with a large enough effect in the signal ratio in the repeat runs, not every such curve was filed as active; the % refers to the signal ratio; note: potency is the fitted concentration of half-maximal effect)
Outline: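 After VDR-bla cells are plated and left 4 h at 37C, DMSO-dissolved compounds and 3 nM (final) calcitriol agonist are added. Incubation continues 16 h at 37C; FRET beta-lactamase substrate then develops 2 h at room temperature.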

[7] = qHTS assay to identify small molecule agonists of the vitamin D receptor (VDR) signaling pathway - cell viability counter screen (AID 743224); note: nearly all actives have a fitted effect of over 50% in size; note: potency is the fitted concentration of half-maximal effect
Outline: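 Counter screen run in the same wells as the VDR-bla reporter assay: CellTiter-Glo luminescence, 30 min at room temperature, after 16 h compound treatment at 37C of cells pre-plated for 4 h.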

[8] = qHTS assay to identify small molecule antagonists of the vitamin D receptor (VDR) signaling pathway - cell viability counter screen (AID 743225); note: nearly all actives have a fitted effect of over 50% in size; note: potency is the fitted concentration of half-maximal effect
Outline: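 Cytotoxicity toward the VDR-bla HEK 293T line was scored by ATP-based CellTiter-Glo luminescence, read in the wells already used for the beta-lactamase readout after 16 h compound treatment under 3 nM 1-alpha,25-dihydroxyvitamin D3 stimulation.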

[9] = qHTS assay to identify small molecule agonists of the NFkB signaling pathway - cell viability counter screen (AID 1159515; calls by dose curve; note: nearly all actives have a fitted effect of over 55% in size; note: potency is the fitted concentration of half-maximal effect)
Outline: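 Read by CellTiter-Glo luminescence (30 min, room temperature) in the wells also used for the beta-lactamase FRET read. ME-180 NFkB-bla cells at 2,000 per well were plated overnight, then exposed to compound for 5 hr at 37 C.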

[10] = qHTS assay to identify small molecule agonists of the endoplasmic reticulum stress response signaling pathway - cell viability counter screen (AID 1159517; calls by dose curve; note: nearly all actives have a fitted effect of over 50% in size; note: potency is the fitted concentration of half-maximal effect)
Outline: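 ESRE-bla HeLa cells (1,500/well) were plated overnight at 37 C and exposed to compounds for 5 hr. After the 2 hr beta-lactamase substrate read, CellTiter-Glo went into the same wells, and luminescence was read after 30 min at room temperature.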

[11] = qHTS assay to identify small molecule antagonists of the retinoid-related orphan receptor gamma (ROR-gamma) signaling pathway - cell viability counter screen (AID 1159520); note: nearly all actives have a fitted effect of over 50% in size; note: potency is the fitted concentration of half-maximal effect
Outline: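 Cytotoxicity was read from cellular ATP (CellTiter-Glo luminescence) after 16 hr at 37 C with 1 uM doxycycline induction. The inducer was added 2 hr after compound transfer to Tet-on ROR gamma CHO cells.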

[12] = qHTS assay to identify small molecule agonists of the AP-1 signaling pathway - cell viability counter screen (AID 1159525; calls by dose curve; note: nearly all actives have a fitted effect of over 55% in size; note: potency is the fitted concentration of half-maximal effect)
Outline: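 Intracellular ATP by Cell Titer Glo luminescence (30 min, RT) in the same ME-180 AP-1-bla wells after the 5 h compound exposure at 37 °C. Normalised to tetra n-octyl ammonium bromide and DMSO controls.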

[13] = molecular target: Retinoic acid receptor RXR-alpha (Homo sapiens) (UniProt P19793); experiment: qHTS assay to identify small molecule agonists of the RXR signaling pathway (AID 1159527; calls by dose curve; note: nearly all actives have a fitted effect of over 35% in size)
Sequence of Retinoic acid receptor RXR-alpha (Homo sapiens) (P19793 whole entry, looked up): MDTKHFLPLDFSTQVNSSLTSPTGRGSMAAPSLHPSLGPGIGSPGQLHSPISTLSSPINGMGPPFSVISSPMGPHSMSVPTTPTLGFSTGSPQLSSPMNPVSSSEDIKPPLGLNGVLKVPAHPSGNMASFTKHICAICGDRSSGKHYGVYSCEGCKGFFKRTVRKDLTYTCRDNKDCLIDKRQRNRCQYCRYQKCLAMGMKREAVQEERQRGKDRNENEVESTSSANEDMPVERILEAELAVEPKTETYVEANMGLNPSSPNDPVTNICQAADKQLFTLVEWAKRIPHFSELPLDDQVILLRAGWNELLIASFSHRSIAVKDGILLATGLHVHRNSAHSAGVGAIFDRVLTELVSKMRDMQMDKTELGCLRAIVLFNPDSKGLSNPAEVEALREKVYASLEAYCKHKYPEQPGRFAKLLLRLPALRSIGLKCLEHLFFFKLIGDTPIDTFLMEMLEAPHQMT
Outline: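 Reporter activation is measured as beta-lactamase activity via FRET substrate cleavage (emission 460/530 nm) in HEK 293T cells expressing an RXR-alpha-driven bla construct, following 16 hr compound exposure at 37 C.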

[14] = molecular target: Peroxisome proliferator-activated receptor delta (Homo sapiens) (UniProt Q03181); experiment: qHTS assay to identify small molecule antagonists of the peroxisome proliferator-activated receptor delta (PPARd) signaling pathway (AID 743215; active = well fitted inhibition curve with a large enough effect in the signal ratio in the repeat runs, not every such curve was filed as active; the % refers to the signal ratio;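 note: cells stimulated with agonist L165041 at 300 nM final during compound exposure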; note: potency is the fitted concentration of half-maximal effect)
Sequence of Peroxisome proliferator-activated receptor delta (Homo sapiens) (Q03181 whole entry, looked up): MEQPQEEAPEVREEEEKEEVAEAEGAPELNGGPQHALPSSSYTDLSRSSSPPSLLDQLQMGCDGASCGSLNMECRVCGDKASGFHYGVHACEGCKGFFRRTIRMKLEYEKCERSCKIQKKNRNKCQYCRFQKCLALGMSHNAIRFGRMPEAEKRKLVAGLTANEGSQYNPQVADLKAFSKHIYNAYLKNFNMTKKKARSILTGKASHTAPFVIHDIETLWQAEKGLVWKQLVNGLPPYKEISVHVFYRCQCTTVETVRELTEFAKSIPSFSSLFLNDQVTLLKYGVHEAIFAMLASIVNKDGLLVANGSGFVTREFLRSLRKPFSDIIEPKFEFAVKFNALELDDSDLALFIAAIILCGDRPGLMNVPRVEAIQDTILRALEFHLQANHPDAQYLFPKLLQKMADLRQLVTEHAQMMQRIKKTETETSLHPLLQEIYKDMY
Outline: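 Agonist L165041 (300 nM final) added with compound to PPARd-bla HEK293H UAS-bla reporter cells; 17 h incubation at 37 C. Read-out: LiveBLAzer FRET substrate, 2 h at room temperature, fluorescence intensity.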

[15] = qHTS assay to identify small molecule agonists of the endoplasmic reticulum stress response signaling pathway (AID 1159516; active = well fitted activation curve with a large enough effect in the signal ratio in the repeat runs, not every such curve was filed as active; the % refers to the signal ratio)
Outline: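 Ratiometric FRET readout (405 nm excitation; 460 and 530 nm emission) of a beta-lactamase gene driven by the ER stress response element, after 2 hr substrate loading. HeLa ESRE-bla cells were seeded overnight and treated with compounds for only 5 hr at 37 C.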

[16] = molecular target: Peroxisome proliferator-activated receptor delta (Homo sapiens) (UniProt Q03181); experiment: qHTS assay to identify small molecule agonists of the peroxisome proliferator-activated receptor delta (PPARd) signaling pathway (AID 743212; calls by dose curve;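 note: HEK293H cells with PPARd UAS beta-lactamase reporter GeneBLAzer system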)
Outline: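 Beta-lactamase reporter readout: a ratiometric FRET signal from the LiveBLAzer substrate after 2 h at room temperature. Compound exposure at 37 °C in PPARδ-bla HEK293H cells driven by an upstream activator sequence.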

[17] = molecular target: Bile acid receptor (Homo sapiens) (UniProt Q96RI1); experiment: qHTS assay to identify small molecule agonists of the farnesoid-X-receptor (FXR) signaling pathway (AID 743220; active = well fitted activation curve with a large enough effect in the signal ratio in the repeat runs, not every such curve was filed as active; the % refers to the signal ratio)
Sequence of Bile acid receptor (Homo sapiens) (Q96RI1 whole entry, looked up): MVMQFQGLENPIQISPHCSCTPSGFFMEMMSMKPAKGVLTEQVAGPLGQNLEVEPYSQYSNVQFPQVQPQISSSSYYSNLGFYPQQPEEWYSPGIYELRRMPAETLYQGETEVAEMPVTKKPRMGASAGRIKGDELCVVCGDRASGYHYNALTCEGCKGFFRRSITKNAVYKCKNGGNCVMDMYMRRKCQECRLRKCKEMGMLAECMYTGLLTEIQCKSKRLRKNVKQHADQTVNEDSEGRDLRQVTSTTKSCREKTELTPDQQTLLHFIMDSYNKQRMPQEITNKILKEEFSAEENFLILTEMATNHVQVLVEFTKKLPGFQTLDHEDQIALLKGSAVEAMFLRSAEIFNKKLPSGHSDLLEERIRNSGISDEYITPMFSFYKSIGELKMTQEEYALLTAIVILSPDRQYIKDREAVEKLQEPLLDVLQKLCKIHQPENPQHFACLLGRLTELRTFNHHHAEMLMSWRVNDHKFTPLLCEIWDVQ
Outline: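 FXR-UAS-bla HEK 293T cells carrying a UAS-driven beta-lactamase reporter were plated for 5 h at 37C/5% CO2, then exposed to DMSO-dissolved Tox21 10K compounds for 16 h at 37C. A LiveBLAzer B/G FRET substrate was loaded for 2 h at room temperature before fluorescence reading.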

[18] = molecular target: Nuclear receptor ROR-gamma (Homo sapiens) (UniProt P51449); experiment: qHTS assay to identify small molecule antagonists of the retinoid-related orphan receptor gamma (ROR-gamma) signaling pathway (AID 1159521; note: nearly all actives have a fitted effect of over 50% in size; note: potency is the fitted concentration of half-maximal effect)
Outline: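 Readout: ONE-Glo luciferase luminescence, 30 min at room temperature. System: Tet-on RORγ CHO, RORE-LUC. Sequence: compound 2 h, doxycycline 1 uM final, 16 h at 37 C.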

[19] = qHTS assay to identify small molecule agonists of the AP-1 signaling pathway (AID 1159526; calls by dose curve; note: potency is the fitted concentration of half-maximal effect)

| Structure (SMILES) | Potency [1] | Potency [2] | Potency [3] | Potency [4] | Potency [5] | Potency [6] | Potency [7] | Potency [8] | Potency [9] | Potency [10] | Potency [11] | Potency [12] | Potency [13] | Potency [14] | outcome [15] | Potency [16] | Potency [17] | Potency [18] | Potency [19] |
| --- | --- | --- | --- | --- | --- | --- | --- | --- | --- | --- | --- | --- | --- | --- | --- | --- | --- | --- | --- |
| O=C(O[C@@H]1Cc2c(O)cc(O)cc2O[C@@H]1c1cc(O)c(O)c(O)c1)c1cc(O)c(O)c(O)c1 | inactive | inactive | inactive | inactive | inactive | inactive | inactive | inactive | inactive | inactive | inactive | inactive | inactive |  |  |  |  |  |  |
| O=Nc1ccc(Nc2ccccc2)cc1 | 43.9 µM (active) and 38.9 µM (active) | 49 µM (active) | 55.3 µM (active) and 54.9 µM (active) | 39.1 µM (active) | inactive |  | 17.5 µM (active) and 49 µM (active) |  | inactive |  | 19.4 µM (active) and 15.4 µM (active) | inactive |  | 30.9 µM (active) | inactive |  |  |  |  |
| Oc1c(Cl)cc(Cl)cc1Sc1cc(Cl)cc(Cl)c1O |  | 49.1 µM (active) and 19.5 µM (active) | 15.5 µM (active) | 27.6 µM (active) | inactive |  | 21.9 µM (active) and 44.4 µM (active) and inactive | 24.6 µM (active) and 55.9 µM (active) and 43.6 µM (active) | 55.1 µM (active) and inactive | 55.1 µM (active) and 55.9 µM (active) and 49 µM (active) | 15.4 µM (active) and 21.7 µM (active) | 49.1 µM (active) and 49 µM (active) and inactive |  | 21.9 µM (active) and 17.4 µM (active) and inactive |  | inactive | inactive |  |  |
| Cc1ccc(S(=O)(=O)Oc2ccc(N=Nc3ccc(-c4ccc(N=Nc5c(O)ccc6cc(S(=O)(=O)O)cc(S(=O)(=O)O)c56)c(C)c4)cc3C)cc2)cc1 | inactive |  | inactive | inactive |  |  |  | inactive | inactive | inactive | inactive | inactive | inactive | inactive |  | inactive | inactive |  |  |
| COC(=O)/C=C/c1ccccc1 | inactive | inactive | inactive | inactive | inactive | inactive | inactive | inactive |  | inactive | inactive | inactive | inactive | inactive | inactive | inactive |  | inactive | inactive |
| CC[C@]1(O)C[C@@H]2CN(CCc3c([nH]c4ccccc34)[C@@](C(=O)OC)(c3cc4c(cc3OC)N(C)[C@H]3[C@@](O)(C(=O)OC)[C@H](OC(C)=O)[C@]5(CC)C=CCN6CC[C@]43[C@@H]65)C2)C1 | inactive | inactive | inactive | inactive | inactive | inactive | inactive | inactive | inactive | inactive |  | inactive |  | inactive |  | inactive |  | 596 nM (active) and 8.41 µM (active) | 0.268 µM (active) |
| COc1ccc(CCN2CCC(Nc3nc4ccccc4n3Cc3ccc(F)cc3)CC2)cc1 | 2.81 µM (active) and 7.5 µM (active) | 3.16 µM (active) and 23.7 µM (active) | 2.81 µM (active) and 23.7 µM (active) | 7.07 µM (active) and 29.8 µM (active) |  |  | 3.98 µM (active) and 10.6 µM (active) | 6.3 µM (active) and 23.9 µM (active) | 17.8 µM (active) | 31.6 µM (active) | 17.6 µM (active) and 26.6 µM (active) | 35.4 µM (active) and inactive |  |  | inactive |  | inactive |  | inactive |
| Nc1cc(Cl)c(-c2cc(Cl)c(N)cc2Cl)cc1Cl | 48.9 µM (active) and 43.6 µM (active) |  | 43.6 µM (active) and 12.3 µM (active) | 38.9 µM (active) |  |  | 49 µM (active) | 21.9 µM (active) | 48.9 µM (active) and 54.9 µM (active) | 54.9 µM (active) | 61.1 µM (active) | 38.9 µM (active) and 54.9 µM (active) |  |  |  | inactive |  | 7.69 µM (active) and 7.7 µM (active) |  |
| O=C(O)c1cn(-c2ccc(F)cc2)c2cc(N3CCNCC3)c(F)cc2c1=O | inactive | inactive | inactive | inactive |  |  |  | inactive |  | inactive | inactive | inactive | inactive | inactive | inactive | inactive |  | inactive | inactive |
| CC(C)(C)c1ccc(O)c(C(C)(C)C)c1 | 38.7 µM (active) and 49 µM (active) | 38.7 µM (active) and 49 µM (active) |  | 54.9 µM (active) | inactive |  |  | 24.4 µM (active) and 43.6 µM (active) | 48.8 µM (active) and 49 µM (active) | 54.7 µM (active) and 49 µM (active) | 54.3 µM (active) | 34.5 µM (active) |  |  |  |  |  | 43.1 µM (active) and inactive |  |
| O=C(Nc1ccccc1SSc1ccccc1NC(=O)c1ccccc1)c1ccccc1 | 19.6 µM (active) and 12.3 µM (active) | 12.4 µM (active) and 11 µM (active) | inactive | inactive |  |  | 12.4 µM (active) and 12.3 µM (active) |  | inactive | inactive | 24.3 µM (active) | inactive |  |  |  |  |  | 8.68 µM (active) and 17.2 µM (active) |  |
| CC[C@H]1CN2CCc3cc(OC)c(OC)cc3[C@@H]2C[C@@H]1C[C@H]1NCCc2cc(OC)c(OC)cc21 | 43.8 µM (active) |  | 27.6 µM (active) and inactive | inactive | inactive | 0.492 µM (active) | 19.6 µM (active) and inactive | inactive | inactive | 6.94 µM (active) and 4.25 µM (active) |  | inactive |  | 0.438 µM (active) |  | inactive |  |  |  |
